Source: PubChem BioAssay (National Center for Advancing Translational Sciences (NCATS))
Shown is part of a subset that was picked to be rich in hits.
KDM5B inh: KDM5B demethylase inhibition; Potency, µM (highest dose often 57.7 µM), hits mostly inhibitors; KDM5B demethylase, FDH-coupled NADH fluorescence (FDH is formaldehyde dehydrogenase); 220,000 compounds, 2.6% hits; AID 1347165; Q9UGL1; active = well fitted inhibition curve with a large enough effect; note: nearly all actives have a fitted effect of over 70% in size
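qHTS format, multiple compound concentrations. Buffer 50 mM HEPES pH 7.5/0.01% Tween-20; 200 nM KDM5BΔAP final; 10 min compound preincubation; substrate-mix levels 12.5 µM peptide, 25 µM α-KG, 0.25 mM NAD⁺; 30 min RT; ΔRFU.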
Numbers stand for hits; . = inactive.

SMILES	KDM5B inh
CC(C)CS(=O)(=O)CCC(=O)O	.
O=C1/C(=C/c2ccsc2)CCc2ccccc21	.
O=C(c1cccc2[nH]ccc12)N1CC(Oc2ccc(-c3nc(-c4ccccc4)no3)cc2)C1	11µM
CCc1ccc(N2CC(c3noc(-c4ccccc4)n3)CC2=O)cc1 (stereo not given)	.
CNC(=O)c1ccc2c(c1)NC(=O)CS2	.
C/C(=N/Nc1ccc(S(N)(=O)=O)cc1[N+](=O)[O-])c1cccc(Cl)c1	.
CCCOc1nccnc1NC1CCN(C(=O)c2ccncc2)CC1	28.2µM
CCc1nc2nccc(-c3cc4ccccc4o3)n2n1	.
CC(C)n1ccc2c(NC(=O)C[C@H]3NC(=O)c4ccccc4NC3=O)cccc21	.
Cc1ccc([S+](=O)([O-])N2CCCN(c3nc4ncccc4o3)CC2)cc1	.
COc1ccc(CN2Cc3cc(NC(=O)c4ccccc4F)ccc3OC(C)C2=O)c(OC)c1 (stereo not given)	.
COCCN1Cc2ccc(NCC(C)C)nc2C(C)(C(=O)NC2CC2)C1 (stereo not given)	32µM
CN(C)c1ccc(NC(=O)c2cccc3ccccc23)cc1	.
CN1CCOc2c(C(=O)NCCc3cnc[nH]3)cc(-c3cccnc3)cc21	.
Cc1nc(CN2Cc3nc(Nc4ccccc4)ccc3OCC2=O)cs1	.
C=CCN(C)C(=O)[C@@H]1Cc2cn(Cc3cc(C)on3)c3cccc(c23)[C@H](CC(C)C)N1	.
CN(CC(=O)NC(C)(C)C)C(=O)CCl	.
Cc1nc2ncccn2c1C(=O)N1CCC(=O)N(CC2CC2)C(C(C)C)C1 (stereo not given)	28µM
Cc1ccc(C)c(-c2cc3c(=O)n(CCNC(=O)c4ccc(N(C)C)cc4)ccn3n2)c1	35µM
Cc1nn2c(c1-c1ccccc1C(C)C)N(C(=O)c1cccc(N(C)C)c1)CCC2	.
O=C(NCC1Cn2cccc2CN1Cc1ccccc1)c1ccoc1 (stereo not given)	28µM
CC1CCCc2c1nc1sc3c(c1c2-c1ccc(Cl)cc1)CCC3 (stereo not given)	.
CCOC(=O)c1[nH]c2ccccc2c1NC(=O)CCC1CCCCC1	.
CCCOc1nc2ccccc2nc1N1CCC(C(=O)NC2CCCC2)CC1	.
O=C(N[C@H]1C[C@H]2C(=O)Nc3ccccc3C(=O)N2C1)c1ccccc1	.
SMILES	KDM5B inh
O=C(NC1CCCC1)c1ccc(Br)cc1	.
COc1ccc(CCN2CCC(CN(C)C(=O)NCc3ccccc3)CC2)cc1	.
C=CCN1CCN(C(=O)c2cccs2)CC1	.
Fc1ccccc1CC1CCN(CC2[C@H]3CNC[C@@H]23)CC1 (stereo not given in full)	.
CC(=O)N1Cc2ccccc2OC2(CCN(C(=O)N(C)C)CC2)C1	.
COc1cccc(C(=O)NCc2nnc3cc(-c4nc(C)no4)ccn23)c1	28µM
COC(=O)CC(NC(=O)c1cccc(CS(C)(=O)=O)c1)c1ccc(C)cc1 (stereo not given)	.
CC(=O)N1CCCN(c2cc(Cl)nc3ccnn23)CC1	.
CC(C)Cc1ccc(C(=O)/C=C/c2ccc(C(=O)O)cc2)cc1	.
CCN(Cc1ccccc1)S(=O)(=O)c1ccc(S(N)(=O)=O)cc1	.
CC(C)NC(=O)c1nc(-c2ccsc2)c2ccccn12	112µM
CC#CCn1cc2c3c(cccc31)[C@H](CC(C)C)N[C@H](C(=O)NCCNC(C)=O)C2	32µM
O=C(O)c1cc(C2CC2)nc2c1c(=O)[nH]c(=O)n2C1CC1	.
O=C(NCc1ccc(F)cc1F)c1cc2n(n1)CC(c1ccc(Cl)cc1)OC2 (stereo not given)	.
COc1ccccc1NC(=O)Nc1nc(CC(=O)NCCC(C)C)cs1	.
COc1ccc(C2C3=C(COC3=O)Nc3c2c(=O)[nH]c(=O)n3CC(C)C)cc1 (stereo not given)	.
CN(C)C(=O)C1CN(C(=O)CCc2ncc(-c3ccc(F)cc3)o2)c2ccccc2O1 (stereo not given)	.
COCCN1Cc2cccc(C(=O)Nc3ccccc3C(=O)OC)c2C1=O	.
CCCc1noc(-c2ccn3c(CNC(=O)c4c(F)cccc4F)nnc3c2)n1	28µM
COc1cc(Cl)c(NS(=O)(=O)c2cc(-c3n[nH]c(=O)c4c3CCCC4)ccc2C)c(OC)c1	.
CCOc1ccc(-c2nc(C3CC(=O)N(c4ccc(OC)cc4)C3)no2)cc1 (stereo not given)	.
O=[S+]1([O-])NC2(CCN(Cc3cccnc3)CC2)COc2ccccc21	.
CC(C)NC(=O)N1Cc2ccccc2OC2(CCN(C(=O)c3cccc4[nH]ccc34)CC2)C1	.
CC(C)C(=O)N1N=C(c2cc(Cl)ccc2Cl)CC1c1ccc2nccnc2c1 (stereo not given)	.
COc1ccc(-c2c(C)c3c(n2C)C(c2ccccc2)Oc2ccccc2-3)cc1 (stereo not given)	.
O=C(NCc1n[nH]c(=O)c2ccccc12)c1cc(Cl)ccc1Cl	.
CO[C@@H]1C[C@H]2C(=O)Nc3ccc(-c4ccccc4F)cc3C(=O)N2C1	.
Cc1nc(CN2Cc3nc(-c4ccccc4F)ccc3OCC2=O)cs1	.
NC(=O)c1noc2c1CN(c1cc(-c3ccccc3)nc3ccnn13)CC2	25µM
